# A selection: hits, their analogues and other compounds. The true share with any hit is near 4.7%.
# PfHsp90 yeast 2 = growth inhibition of yeast expressing Plasmodium Hsp90; 310,000 compounds, 0.32% hits; inhibition, % at 9.4 µM; S. cerevisiae expressing PfHsp90, BacTiter-Glo ATP, 48 h; yeast lacking PDR1 and PDR3 efflux regulators;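 active = every replicate shows inhibition above about 80%, whatever the replicate mean, limit read from the data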;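 note: 0% = DMSO neutral controls and 100% = 20 µM radicicol positive controls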
# tim10-1 inh = tim10-1 yeast growth inhibition. 330,000 compounds, 2.2% hits. S. cerevisiae tim10-1 ts strain growth, BacTiter-Glo, 24 h. inhibition, % at 20 µM;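 active = inhibition of at least 40%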;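 note: mutant grown at 25 °C; 0% = DMSO wells with yeast and 100% = wells holding no yeast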
# EBI2 block = antagonists of human EBI2 receptor | inhibition, % at 5 µM | EBI2 beta-arrestin recruitment, luminescence, 7a,25-OHC stimulated | P32249 | 360,000 compounds, 0.81% hits | AID 651636; in the data active = inhibition above about 38%;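 note: enzyme fragment complementation signal reports receptor beta-arrestin coupling in cells; 0% = agonist plus DMSO wells and 100% = wells without agonist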
# Target sequence (P32249 whole entry, looked up, the tested form may be a part): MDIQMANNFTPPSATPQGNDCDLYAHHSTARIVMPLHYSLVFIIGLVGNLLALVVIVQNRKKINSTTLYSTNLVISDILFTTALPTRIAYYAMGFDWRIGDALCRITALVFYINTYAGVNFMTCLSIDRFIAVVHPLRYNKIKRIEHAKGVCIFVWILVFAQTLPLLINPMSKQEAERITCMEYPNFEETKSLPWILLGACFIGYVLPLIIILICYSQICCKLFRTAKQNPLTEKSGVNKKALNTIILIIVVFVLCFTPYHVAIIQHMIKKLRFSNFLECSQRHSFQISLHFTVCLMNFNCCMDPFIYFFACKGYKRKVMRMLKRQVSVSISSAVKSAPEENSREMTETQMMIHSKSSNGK
# tim23-1 inh = tim23-1 yeast growth inhibition; S. cerevisiae tim23-1 growth, BacTiter-Glo luminescence, 24 h; inhibition, % at 20 µM; 330,000 compounds, 1.3% hits;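 active = growth inhibition of the mutant yeast at or above 50%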;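 note: temperature-sensitive mutant grown at 25 °C; plate controls were DMSO-treated mutant yeast for no effect and medium wells lacking yeast for full effect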
# SKKanGAS inh = inhibitors of SKKanGAS S. pyogenes growth in kanamycin (SK-promoter or general growth effect); inhibition, % at 7.5 µM; AID 1662; BacTiter-Glo, 6 h; 300,000 compounds, 1.3% hits;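 active = mean replicate score, as percent of positive control median, at least 50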;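 note: strain carries kanamycin resistance gene driven by streptokinase promoter and grows in 40 µg/ml kanamycin; loss of luminescence reflects streptokinase promoter inhibition or plain growth inhibition; 0% = median of DMSO wells and 100% = positive control at its reference dose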
# TIM10 inh = TIM10 yeast growth inhibition; S. cerevisiae TIM10 strain growth, BacTiter-Glo luminescence, 24 h; inhibition, % at 10 µM; 330,000 compounds, 1.4% hits;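 active = inhibition of 40% or more at the single tested concentration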;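 note: wild-type TIM10 isogenic control strain grown at permissive 25 °C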
# * = called active by the depositor; / = no result given.
SMILES,PfHsp90 yeast 2,tim10-1 inh,EBI2 block,tim23-1 inh,SKKanGAS inh,TIM10 inh
CCOC(=O)CCCSc1nnc(CCCCCN2C(=O)c3cccc4cccc(c34)C2=O)o1,28,20,6,24,12,8
Cc1cc(C)n(CCc2nc(-c3ccc(C(C)(C)C)cc3)cs2)n1,-43,34,5,42,19,37
C[C@H]1COC2=C1C(=O)C(=O)c1c2ccc2c1CCCC2(C)C,-48,/,2,/,86*,/
O=C(/C=C/c1ccccc1)CCN1CCOCC1,107*,/,2,/,/,/
O=C(N/N=C/c1ccc([N+](=O)[O-])o1)c1cn(-c2ccccc2)nc1-c1ccc(Cl)cc1,/,26,14,-1,107*,30
O=C(COc1cccnc1[N+](=O)[O-])Nc1cccc(Br)c1,-26,-3,-5,1,/,-8
CC(C)(C)OC(=O)N1CCC(NC(=O)c2nc[nH]c2C(=O)NCC(=O)OCc2ccccc2)CC1,5,0,11,7,3,10
Cn1c(NCc2ccccc2)nc2cc(-c3ccccc3)sc2c1=O,/,/,6,/,/,/
COc1ccc(C(=O)Nc2cccc(/C=C(\CCC(=O)O)c3nc4ccccc4s3)c2)cc1,-57,16,-6,6,52*,6
O=C(N/N=C/c1ccc([N+](=O)[O-])o1)c1ccccc1-n1cccc1,-6,29,-17,40,20,36
Cc1ccc(-n2nnnc2CCl)cc1,11,/,-5,/,4,/
CCN1CCN(Cc2ccc(NC(=O)c3ccc(C)c(NC(=O)C(=O)c4c[nH]c5ccccc45)c3)cc2C(F)(F)F)CC1,5,20,5,20,83*,-5
Cc1cc(C)c2c(c1)NC(c1cc3c(cc1Br)OCO3)C1CC=CC21 (stereo not drawn),-9,/,-3,/,51*,/
C/C(=N\NC(=O)c1ccc(Cl)c(Cl)c1)c1ccc(Br)s1,-6,10,10,-10,88*,6
COc1ccc(-c2ccc(CN3C(C)C(=O)N(Cc4cn(CCC5OCCCO5)nn4)CCS3(=O)=O)cc2)cc1 (stereo not drawn),/,/,3,/,/,/
O=C(Cn1sc2ccccc2c1=O)NC12CC3CC(CC(C3)C1)C2,/,33,32,19,89*,26
Cn1c(Cl)c(/C=N/OC(=O)c2ccccc2Cl)c2ccccc21,-17,10,12,11,-10,-3
Cc1cc(C)c(C#N)c(N2CCN(c3ccccc3F)CC2)n1,20,5,-5,26,50*,0
C[C@@]12CCC=C[C@H]1[C@H](c1ccc3ccccc3c1Br)N(Cc1ccccc1)C2=O,9,32,-7,47,75*,19
CC12CC3CC(C1)CC(C(=O)NNC(=O)c1ccncc1)(C3)C2,-12,-3,-7,3,/,0
O=C(Nc1nc2ccccc2s1)c1c(F)cccc1Cl,-42,5,-3,28,1,12
CCn1ncc([N+](=O)[O-])c1C(=O)Nc1c(C)cccc1C,-12,-13,6,-1,-2,-2
Cn1c(C(=O)N2CCN(c3ccc([N+](=O)[O-])cc3)CC2)cc2c(=O)[nH]c3ccccc3c21,15,/,7,/,75*,/
CCOC(=O)c1c(C)oc2c1c1c(c3ccccc32)OCN(Cc2cccnc2)C1,/,/,-5,/,/,/
Cc1cc(/C=c2\sc3nc4ccccc4n3c2=O)c(C)n1-c1ccc(C(=O)O)cc1,112*,/,0,/,34,/
SMILES,PfHsp90 yeast 2,tim10-1 inh,EBI2 block,tim23-1 inh,SKKanGAS inh,TIM10 inh
CCCC(O)(c1ccc(CC)cc1)C(CN1CCOCC1)c1ccccc1 (stereo not drawn),9,37,23,43,-1,19
O=[N+]([O-])c1ccc(SNc2ccccc2)c([N+](=O)[O-])c1,24,/,30,/,/,/
O=c1c2ccccc2sc2ccccc12,/,/,-10,/,/,/
CCCC[C@@H]1C[C@H]1[C@@H](NC(=O)c1ccccc1)c1ccccc1C(F)(F)F,-14,6,-4,7,7,7
Cc1cc(C)n(-c2nc(Nc3ccccc3)nc(-n3nc(C)cc3C)n2)n1,-22,8,1,-13,40,-4
COc1ccc(C(=O)NNC(=S)NC(=O)/C=C/c2cccs2)cc1,-38,11,6,-13,62*,-14
Cc1ccc(C)c(-c2cc(C(=O)Nc3sc(C)c(C)c3C(N)=O)c3ccccc3n2)c1,-7,31,7,40,70*,39
CCN1C(=O)[C@H]2[C@@H](c3ccc(C)cc3)N[C@]3(CCCN(Cc4cccn4C)C3=O)[C@H]2C1=O,/,/,-3,/,/,/
COc1c(Br)cc(Br)cc1/C=N/NC(=O)c1cccnc1,11,34,4,41,-2,1
COc1ccc(C(C(=O)NC(C)(C)C)N(C(=O)CCC(=O)Nc2cc(C)on2)c2ccc(C)c(C)c2)cc1 (stereo not drawn),24,6,10,17,0,14
O=C(c1cc(-c2ccccc2)n[nH]1)N1CCc2c([nH]c3ccccc23)C1c1ccccn1 (stereo not drawn),13,37,8,27,75*,22
COc1ccccc1C(=O)NCC(=O)OC(C)C(=O)N(C)C1CCCCC1 (stereo not drawn),-7,-2,-3,2,/,-2
CC(=O)Nc1cc(Cl)ccc1OS(=O)(=O)c1ccc(C)cc1,7,2,-4,11,1,-14
COc1ccc(C2CC(=O)c3cnc(N4CCN(Cc5ccccc5)CC4)nc3C2)cc1 (stereo not drawn),-12,33,29,20,56*,20
CCc1c(C2(O)CCCCC2)[nH]c2c(C(=O)OC)cc(Cl)cc12,-15,/,3,/,100*,/
CCCc1cc(=O)[nH]c(SCC(=O)c2[nH]c(C)c(C(=O)OCC)c2C)n1,-27,3,2,3,4,1
Cc1ccc(SCC(=O)N2c3ccccc3Sc3ccccc32)cc1,-3,3,25,17,51*,10
N#Cc1c(-c2ccccc2)nc(SCc2ccc(Cl)cc2)[nH]c1=O,-9,23,4,16,61*,11
COc1cccc2c1C(=O)c1c(O)c3c(c(O)c1C2=O)CC(O)(C(=O)CO)CC3OC1CC(N(C)C)C(O)C(C)O1 (stereo not drawn),106*,/,-24,/,/,/
CC(=O)OCCc1[nH]c2ccccc2c1C,-18,-5,-9,-2,8,-2
CC1(C)S[C@@H]2[C@H](NC(=O)C(NC(=O)N3CCNC3=O)c3ccccc3)C(=O)N2[C@H]1C(=O)O (stereo partly drawn),12,16,-14,8,114*,-11
